According to PubChem BioAssay AID1159580 (chemical genetic matrix, 2015):
Several values for one entry are separate records, joined by “and”; a condition that tells them apart may be missing. Identical values can stand only once. Hit rate of the full screen: of about 5,500 compounds, about 2,000 (36%) were called active. Inconclusive results (about 18%) are left out. No stated cut-off is given here; in the data, active means normalized growth mostly below about 0.91 (no sharp cut-off); inconclusive means no clear call, values can overlap the other calls; inactive means mostly above about 0.92. Some of the results follow.

Assay: chemical genetic growth profiling, strain panel (AID 1159580);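 further: tested at 20 µM; growth read once vehicle control cultures reached saturation at 30 °C; 1 = growth at the plate median or of vehicle wells; lower values mean less growth of the strain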
Conditions: growth OD
[1] = S. cerevisiae deletion strains, locus YHR030C, strain SLT2, hits give low values
[2] = S. cerevisiae deletion strains, locus YHR079C, strain IRE1, hits give low values
[3] = S. cerevisiae deletion strains, locus YJL095W, strain BCK1, hits give low values
[4] = S. cerevisiae deletion strains, locus YJR066W, strain TOR1, hits give low values
[5] = S. cerevisiae deletion strains, locus YLR113W, strain HOG1, hits give low values
[6] = S. cerevisiae deletion strains, locus YNL183C, strain NPR1, hits give low values
[7] = S. cerevisiae deletion strains, locus YOR231W, strain MKK1, hits give low values
[8] = S. cerevisiae deletion strains, locus YPL256C, strain CLN2, hits give low values

Measured: normalized growth

CC(=O)Nc1ccc(OCC(O)CNC(C)C)cc1 (configuration not stated)
inactive: S. cerevisiae deletion strains, locus YBR021W, strain FUR4, hits give low values 1.01 | S. cerevisiae deletion strains, locus YBR229C, strain ROT2, hits give low values 1 | S. cerevisiae deletion strains, locus YCL029C, strain bik1, hits give low values 0.995 | S. cerevisiae deletion strains, locus YDL035C, strain GPR1, hits give low values 1.01 | S. cerevisiae deletion strains, locus YDL074C, strain BRE1, hits give low values 1.02 | S. cerevisiae deletion strains, locus YDL101C, strain DUN1, hits give low values 1.01 | S. cerevisiae deletion strains, locus YDL185W, strain tfp1, hits give low values 1.01 | S. cerevisiae deletion strains, locus YDL192W, strain arf1, hits give low values 1 | S. cerevisiae deletion strains, locus YDR101C, strain arx1, hits give low values 1.02 | S. cerevisiae deletion strains, locus YDR150W, strain NUM1, hits give low values 1.01 | S. cerevisiae deletion strains, locus YDR162C, strain NBP2, hits give low values 1.01 | S. cerevisiae deletion strains, locus YDR318W, strain mcm21, hits give low values 1 | S. cerevisiae deletion strains, locus YDR388W, hits give low values 1 | S. cerevisiae deletion strains, locus YDR502C, strain sam2, hits give low values 0.99 | S. cerevisiae deletion strains, locus YEL061C, strain CIN8, hits give low values 1.01 | S. cerevisiae deletion strains, locus YER110C, hits give low values 1 | S. cerevisiae deletion strains, locus YER155C, strain BEM2, hits give low values 1.01 | S. cerevisiae deletion strains, locus YER167W, strain BCK2, hits give low values 1.01 | S. cerevisiae deletion strains, locus YGL078C, strain dbp3, hits give low values 0.999 | S. cerevisiae deletion strains, locus YGL086W, strain mad1, hits give low values 1 | S. cerevisiae deletion strains, locus YGL248W, strain PDE1, hits give low values 1 | S. cerevisiae deletion strains, locus YGR078C, strain PAC10, hits give low values 1.01 | S. cerevisiae deletion strains, locus YGR135W, strain pre9, hits give low values 0.996 | S. cerevisiae deletion strains, locus YGR229C, strain SMI1, hits give low values 1 | S. cerevisiae deletion strains, locus YGR252W, strain gcn5, hits give low values 0.975 | [1] 1.01 and 0.983 | S. cerevisiae deletion strains, locus YHR079C, strain IRE1 (second series), hits give low values 0.999 | [2] 0.978 | S. cerevisiae deletion strains, locus YHR094C, strain hxt1, hits give low values 0.999 | S. cerevisiae deletion strains, locus YHR129C, strain ARP1, hits give low values 1.01 | S. cerevisiae deletion strains, locus YHR200W, strain rpn10, hits give low values 1.01 | S. cerevisiae deletion strains, locus YIL066C, strain RNR3, hits give low values 1.01 | S. cerevisiae deletion strains, locus YIL073C, strain SPO22, hits give low values 1.03 | S. cerevisiae deletion strains, locus YIL125W, strain kgd1, hits give low values 1 | S. cerevisiae deletion strains, locus YIR030C, strain dcg1, hits give low values 0.995 | [3] 1.02 and 0.982 | S. cerevisiae deletion strains, locus YJL134W, strain LCB3, hits give low values 1.01 | S. cerevisiae deletion strains, locus YJL168C, strain set2, hits give low values 1 | S. cerevisiae deletion strains, locus YJL187C, strain SWE1 (second series), hits give low values 1.02 | S. cerevisiae deletion strains, locus YJR043C, strain POL32, hits give low values 1.01 | [4] 0.965 | S. cerevisiae deletion strains, locus YKL009W, strain mrt4, hits give low values 0.991 | S. cerevisiae deletion strains, locus YKL068W, hits give low values 1 | S. cerevisiae deletion strains, locus YKL085W, strain MDH1 (second series), hits give low values 1.01 | S. cerevisiae deletion strains, locus YKL085W, strain MDH1, hits give low values 1.01 | S. cerevisiae deletion strains, locus YKR001C, strain vps1, hits give low values 1 | S. cerevisiae deletion strains, locus YLR039C, strain RIC1, hits give low values 1.05 | S. cerevisiae deletion strains, locus YLR058C, strain SHM2, hits give low values 1.01 | S. cerevisiae deletion strains, locus YLR102C, strain apc9, hits give low values 0.996 | [5] 1.01 | S. cerevisiae deletion strains, locus YLR262C, strain YPT6, hits give low values 1.03 | S. cerevisiae deletion strains, locus YLR268W, strain sec22, hits give low values 0.998 | S. cerevisiae deletion strains, locus YLR330W, strain CHS5, hits give low values 1.01 | S. cerevisiae deletion strains, locus YLR342W, strain FKS1 (second series), hits give low values 1.02 | S. cerevisiae deletion strains, locus YLR371W, strain rom2, hits give low values 1.01 | S. cerevisiae deletion strains, locus YLR418C, strain cdc73, hits give low values 0.981 | S. cerevisiae deletion strains, locus YML016C, strain PPZ1, hits give low values 1.01 | S. cerevisiae deletion strains, locus YML032C, strain rad52, hits give low values 1.02 | S. cerevisiae deletion strains, locus YML124C, strain tub3, hits give low values 0.998 | S. cerevisiae deletion strains, locus YMR078C, strain ctf18, hits give low values 1 | S. cerevisiae deletion strains, locus YMR223W, strain ubp8, hits give low values 0.985 | S. cerevisiae deletion strains, locus YMR307W, strain GAS1, hits give low values 0.965 | S. cerevisiae deletion strains, locus YNL067W, strain RPL9B, hits give low values 1.02 | S. cerevisiae deletion strains, locus YNL128W, strain TEP1, hits give low values 1.02 | S. cerevisiae deletion strains, locus YNL153C, strain GIM3, hits give low values 1.02 | [6] 0.938 | S. cerevisiae deletion strains, locus YNL233W, strain BNI4, hits give low values 1 | S. cerevisiae deletion strains, locus YNL250W, strain rad50, hits give low values 0.996 | S. cerevisiae deletion strains, locus YNL271C, strain bni1, hits give low values 0.992 | S. cerevisiae deletion strains, locus YNL298W, strain CLA4, hits give low values 1 | S. cerevisiae deletion strains, locus YNL307C, strain MCK1, hits give low values 1 | S. cerevisiae deletion strains, locus YNR052C, strain pop2, hits give low values 1.01 | S. cerevisiae deletion strains, locus YOL012C, strain htz1 0.693 | S. cerevisiae deletion strains, locus YOL147C, strain pex11, hits give low values 0.999 | S. cerevisiae deletion strains, locus YOR061W, strain CKA2, hits give low values 1.01 | S. cerevisiae deletion strains, locus YOR069W, strain VPS5, hits give low values 1.01 | S. cerevisiae deletion strains, locus YOR136W, strain idh2, hits give low values 0.999 | S. cerevisiae deletion strains, locus YOR144C, strain elg1, hits give low values 0.998 | S. cerevisiae deletion strains, locus YOR184W, strain ser1, hits give low values 1.01 | [7] 0.965 | S. cerevisiae deletion strains, locus YOR316C, strain cot1, hits give low values 0.997 | S. cerevisiae deletion strains, locus YPL241C, strain CIN2, hits give low values 1.01 | [8] 0.973 | S. cerevisiae deletion strains, locus YPR119W, strain clb2, hits give low values 1 | S. cerevisiae deletion strains, locus YPR141C, strain kar3, hits give low values 0.985 | S. cerevisiae deletion strains, locus YPR163C, strain tif3, hits give low values 1.01 | S. cerevisiae deletion strains, locus YPR167C, strain met16, hits give low values 1 | S. cerevisiae deletion strains, strain wtn01, hits give low values 0.979 | S. cerevisiae strains, strain wild type, hits give low values 1.01

CN1[C@@H]2CC[C@@H]1CC(O)C2 (some centres not stated)
inactive: [1] 1.03 | [2] 1.04 | [3] 1.05 | [4] 0.983 | [5] 0.98 | [6] 0.986 | [7] 1.01 | [8] 1.06
